Screening results deposited in PubChem BioAssay by National Center for Advancing Translational Sciences (NCATS).
Nrf2 ARE act = activates Nrf2 signaling; AREc32 ARE-luciferase reporter (MCF7-derived line), luminescence, 24 h; Potency, µM (highest dose often 46.1 µM), for the others: at the highest dose activation, hits mostly activators; 410,000 compounds, 0.31% hits; further: potency means the concentration at half of the fitted maximal effect; % of control where 0% means no effect; nearly all actives have a fitted effect of over 65% in size
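Cells of the AREc32 ARE-luciferase line are plated in OPTI-MEM containing 5% FBS and left overnight at 37 deg C. Compounds are pinned in, incubation continues 24 hr, and firefly luciferase signal is then measured.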
A549 tox-1 = counter-screen for Nrf2 inhibitors: cytotoxicity in A549 cells | 390,000 compounds, 0.16% hits | Potency, µM (series often up to 46 µM), inactives show top-dose activity change, negative = cytotoxicity, usual class: inhibitors | A549 ARE-Fluc cells, CellTiter-Fluor viability, 18-24 h | AID 504648; further: potency means the concentration at half of the fitted maximal effect; on the % scale 0 is the no-effect control and ±100 the full control effect
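Cytotoxicity counterscreen: CellTiter-Fluor fluorescence was measured in A549 ARE_Fluc cells after 18-24 h of compound exposure in a concentration series. The subsequent BugLite luminescent read reports ARE-luciferase activity.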
Nrf2 inh = Nrf2 pathway inhibition. A549 ARE-Fluc reporter, luciferase luminescence, 18-24 h. Potency, µM (series often up to 46 µM), without a hit: top-dose activity change, negative = inhibition, most hits filed as inhibitors. 360,000 compounds, 2.1% hits. AID 504444; further: potency means the concentration at half of the fitted maximal effect; on the % scale 0 is the no-effect control and ±100 the full control effect; nearly all actives have a fitted effect of over 60% in size
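A549 ARE_Fluc cells, 5000/well, 5% FBS OPTI-MEM; compounds in dose-response, 18-24 h at 37 °C/5% CO2; CellTiter-Fluor viability read (Ex 405/Em 525), then BugLite luciferase luminescence = Nrf2 activity.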
mIDH1 inhibitor = inhibitors of human mutant IDH1 R132H | O75874 | IDH1-R132H enzyme, NADPH consumption, diaphorase/resazurin fluorescence | Potency, µM (titrated, usually from 76.6 µM), inactives show at the highest dose activity change, negative = inhibition, actives largely listed as inhibitors | 390,000 compounds, 0.093% hits | AID 602179; further: potency means the concentration at half of the fitted maximal effect; on the % scale 0 is the no-effect control and ±100 the full control effect; nearly all actives have a fitted effect of over 65% in size
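IDH1-R132H (0.5 ug/mL dispensed) in pH 7.5 Tris buffer was preincubated 30 min with compound, then given a substrate mix of 0.016 mM NADPH and 2 mM alpha-KG for 80 min at room temperature; remaining NADPH was read by diaphorase/resazurin fluorescence.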
Giardia kill = Giardia lamblia killing | Giardia lamblia trophozoite viability | activity change, % at 7.66 µM, hits read low | 340,000 compounds, 0.15% hits; in the data active means activity change below about -80%; inconclusive means between about -30% and that limit;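 further: parasites exposed to compound for two days anaerobically before the ATP read; on the % scale 0 is the no-effect control and ±100 the full control effect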
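Killing of trophozoites was scored by loss of ATP luminescence after a 48 hrs anaerobic exposure to compounds at 37 deg C, using 100 cells per well.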
Apoferritin bind = binds horse apoferritin like a general anesthetic. apoferritin/1-aminoanthracene competitive binding, fluorescence. Potency, µM (highest dose often 77.5 µM), for inactives: top-dose activity change, negative = displacement, actives largely listed as inhibitors. 350,000 compounds, 0.074% hits. P02791. AID 485281; further: potency means the concentration at half of the fitted maximal effect; on the % scale 0 is the no-effect control and ±100 the full control effect; nearly all actives have a fitted effect of over 20% in size
Target sequence (P02791 2-175 limits assumed): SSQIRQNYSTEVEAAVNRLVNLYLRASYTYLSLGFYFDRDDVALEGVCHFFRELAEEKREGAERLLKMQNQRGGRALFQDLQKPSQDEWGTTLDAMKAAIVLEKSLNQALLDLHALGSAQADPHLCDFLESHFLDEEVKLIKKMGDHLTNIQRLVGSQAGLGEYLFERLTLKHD
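Read-out: endpoint 1-AMA fluorescence, excitation 380 nm and emission 535 nm, after compounds sit 10 min at room temperature with 10 uM horse-spleen apoferritin in 50% saturated 1-AMA/PBS. Values come from four-parameter Hill fits.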
FLuc enzyme inh = firefly luciferase inhibition, Nrf2 hit validation; shares compounds with Nrf2 inh; 1,400 compounds, 4% hits; Potency, µM (highest dose often 57.5 µM), inactives show at the top dose activity change, negative = inhibition, most hits filed as inhibitors; AID 720522; purified firefly luciferase, luminescence inhibition; further: potency means the concentration at half of the fitted maximal effect; on the % scale 0 is the no-effect control and ±100 the full control effect; nearly all actives have a fitted effect of over 65% in size
Target sequence (P08659 whole entry, looked up): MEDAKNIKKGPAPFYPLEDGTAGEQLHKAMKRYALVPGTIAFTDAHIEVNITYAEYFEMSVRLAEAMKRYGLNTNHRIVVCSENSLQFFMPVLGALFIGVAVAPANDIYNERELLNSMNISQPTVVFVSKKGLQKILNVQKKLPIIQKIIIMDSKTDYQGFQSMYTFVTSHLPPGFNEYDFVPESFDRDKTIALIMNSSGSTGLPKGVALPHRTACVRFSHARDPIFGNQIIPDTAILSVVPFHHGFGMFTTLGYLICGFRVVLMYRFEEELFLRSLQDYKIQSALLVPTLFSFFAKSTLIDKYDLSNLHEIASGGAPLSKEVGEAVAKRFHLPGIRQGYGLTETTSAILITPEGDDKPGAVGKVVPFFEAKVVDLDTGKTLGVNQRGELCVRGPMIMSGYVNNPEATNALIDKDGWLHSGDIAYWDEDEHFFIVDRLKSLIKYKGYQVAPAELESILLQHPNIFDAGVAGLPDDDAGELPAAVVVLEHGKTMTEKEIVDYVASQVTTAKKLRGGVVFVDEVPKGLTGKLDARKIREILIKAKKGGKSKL
A549 tox-2 = counter-screen for Nrf2 inhibitors: cytotoxicity in A549 ARE cells; shares compounds with Nrf2 inh; A549 ARE-Fluc cells, cytotoxicity counterscreen; Potency, µM (titrated, usually from 46.1 µM), for the others: at the top dose activity change, negative = cytotoxicity, actives largely listed as inhibitors; 1,400 compounds, 2% hits; AID 720523;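 further: potency means the concentration at half of the fitted maximal effect; cells exposed to compounds for 18 to 24 hours; on the % scale 0 is the no-effect control and ±100 the full control effect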
ARE-Fluc inh = Nrf2 inhibition confirmed, A549 ARE-luciferase | Potency, µM (series often up to 46.1 µM), inactives show at the highest dose activity change, negative = inhibition, usual class: inhibitors | A549 ARE-firefly luciferase reporter, luminescence | AID 720524 | shares compounds with Nrf2 inh | 1,400 compounds, 74% hits; further: potency means the concentration at half of the fitted maximal effect; on the % scale 0 is the no-effect control and ±100 the full control effect; nearly all actives have a fitted effect of over 65% in size
Starred values were filed as active, the others as inactive; i = inactive; ? = inconclusive; . = not tested or not shown; [ ] = remark or other dose. Most compounds without a hit are left out; they make up all but 2.3% or so of the library. Unless noted, the call rests on the fitted dose curve; in most records, active means well fitted curve in the direction sought with a large enough effect; inconclusive means small, poorly fitted or top-dose-only effect, or another doubt; inactive means no such curve, though single readings can be large; an effect the other way counts as inactive or inconclusive.

SMILES	Nrf2 ARE act	A549 tox-1	Nrf2 inh	mIDH1 inhibitor	Giardia kill	Apoferritin bind	FLuc enzyme inh	A549 tox-2	ARE-Fluc inh
Cc1ccc2ccc3cc(C(=O)Nc4ccc(C)c(F)c4)nc3c2[nH]1	0%	-25%	-19%	-4%	.	18%	.	.	.
O=c1c2cnn(-c3ccccc3)c2nc(-c2ccco2)n1-c1ccccc1	3%	-21%	9.2µM*	2%	1	11%	-22%	-12%	18µM*
CCCCCn1ccc(=N)cc1	0%	?	0.92µM*	-1%	11	-16%	4%	-12%	1.6µM*
CCCn1nc(NC(=O)c2cccs2)c2cc3ccc(C)cc3nc21	6%	?	?	-12%	-9	-2%	.	.	.
Cc1[nH]c2ccc(C(=O)N3CCN(c4cccc(Cl)c4)CC3)cc2c1C	-1%	?	?	6%	-12	-3%	.	.	.
CC1CCC(N2CC(=O)N(C3CCCC3)C(c3ccc(Cl)cc3)C2=O)CC1 (stereo unspecified)	-1%	-1%	.	-12%	.	-6%	.	.	.
Cc1cc(/C=C\c2ccc3cc(N(C)C)ccc3[n+]2C)c(C)n1-c1ccccc1	-1%	5.8µM*	1.2µM*	-17%	-1	1%[29.3 µM]	?	7.3µM*	1.3µM*
CCCC1OC2CC3C4CCC5=CC(=O)C=CC5(C)C4C(O)CC3(C)C2(C(=O)O)O1 (stereo unspecified)	0%	-15%	0.46µM*	1%	7	-10%	-3%	-15%	1.3µM*
CCN(CC)c1ccc(/C=C/c2ccc3ccc(OC)cc3[n+]2CC)cc1	-3%	?	4.6µM*	1%	-13	-11%	-23%	?	5.2µM*
Cc1nn(Cc2ccc(Cl)cc2)c(C)c1NC(=O)CSc1nc2c(c(C(F)(F)F)n1)CCc1ccccc1-2	0%	?	9.2µM*	-9%	-8	-8%	-8%	?	?
O=C1CCC2S/C(=C/Nc3ccc(C(F)(F)F)cc3)C(=O)N12 (stereo unspecified)	-4%	0%	1µM*	11%	20	-13%	11µM*	2%	4.1µM*
Cc1ccc(NC(=O)C2CCCN(C(=O)c3ccc(Cl)cc3)C2)cc1S(=O)(=O)N1CCOCC1 (stereo unspecified)	3%	?	7.3µM*	-11%	12	-16%	1%	-23%	13µM*
CN(C)c1ccc(C=NN2C(=O)CSC2=S)c(Cl)c1	1%	.	.	11%	.	.	.	.	.
CC1CCCC=CC2CC(OC(=O)CN(C)C)CC2C(O)C=CC(=O)O1 (stereo unspecified)	-1%	?	0.21µM*	2%	4	.	1%	?	0.41µM*
CC1(C)Cc2c(sc(NC(=O)c3ccccc3)c2C(=O)O)CO1	0%	-17%	?	29%	-25	3%	.	.	.
CCOc1ccc(C(=O)Nc2ccc(S(=O)(=O)N(Cc3ccccc3)c3ccccc3)cc2)cc1	-1%	-10%	2.1µM*	-14%	.	13%	-1%	-1%	1.6µM*
CCOC(=O)c1sc2ccccc2c1OC(=O)c1ccccc1OC	3%	-29%	4.6µM*	0%	-6	-12%	-14%	-22%	?
CCOC(=O)c1c(NC(=O)CC2SC(N)=NC2=O)sc2c1CCCC2 (stereo unspecified)	3%	-24%	1.6µM*	6%	2	?	-1%	-1%	?
Fc1ccccc1-c1ccc(-c2nc3ccc(Cl)cn3c2Nc2ccc(Cl)cc2)o1	.	-6%	?	.	-15	.	.	.	.
Cc1ccc(C(=O)Oc2coc(CSc3nnc(NC(=O)c4cccs4)s3)cc2=O)cc1	-1%	-1%	6.5µM*	7%	14	-5%	?	1%	4.6µM*
Cn1c(=O)c2c(nc(NCc3ccco3)n2C/C=C/c2ccccc2)n(C)c1=O	5%	?	4.1µM*	5%	12	-12%	0%	-19%	7.3µM*
Cc1ccc(-c2nc3c4ccccc4ccn3c2Cc2ccsc2)cc1	19%	.	.	.	.	.	.	.	.
Cc1ccc(C(=O)Nc2ccccc2N2CCCC2)cc1S(=O)(=O)N1CCOCC1	1%	2%	-5%	6%	-9	.	.	.	.
COc1ccc(OC)c(CNc2ncnc3c2nc2n3CCCC2)c1	0%	2%	?	-3%	.	2%	.	.	.
COc1ccccc1CNc1ncnc2sccc12	5%	-2%	3.3µM*	0%	-14	-17%	-13%	-9%	4.1µM*
COc1ccc(NS(=O)(=O)c2cccc(NC(=O)c3ccc(Cl)nc3)c2)cc1	0%	?	0.58µM*	2%	-3	-13%	0%	-5%	1.6µM*
COc1ccc(OC)c(/C=C/c2ccc3ccccc3[n+]2C)c1	.	.	.	.	.	.	-2%	-33%	7.3µM*
CCN(Cc1ccccc1)S(=O)(=O)c1ccc(C(=O)N2CCN(c3nc4ccccc4s3)CC2)cc1	0%	-13%	1.8µM*	4%	12	-4%	-11%	0%	7.3µM*
